# PMC11006913
# Molecular target: T1, NKX2-4 (Homo sapiens, UniProt Q9H2Z4 175-261, R246Q)
# T1 sequence: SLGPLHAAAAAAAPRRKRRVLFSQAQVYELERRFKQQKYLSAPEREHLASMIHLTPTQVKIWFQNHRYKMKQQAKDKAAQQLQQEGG
# Test: PBM; 200 nM protein, PBS
# Conditions: dsDNA, one strand shown
row,Sequence,binding signal
1,GCGCGACA,"10.1 upbm affinity estimate (log intensity, higher = more binding, comparable within an allelic series)"
2,CTCGAGTA,"12.6 upbm affinity estimate (log intensity, higher = more binding, comparable within an allelic series)"
3,CGGCTGTA,"9.94 upbm affinity estimate (log intensity, higher = more binding, comparable within an allelic series)"
4,CAAGCCAG,"9.73 upbm affinity estimate (log intensity, higher = more binding, comparable within an allelic series)"
5,GAACTGGC,"9.65 upbm affinity estimate (log intensity, higher = more binding, comparable within an allelic series)"
6,AGAGCACT,"12.3 upbm affinity estimate (log intensity, higher = more binding, comparable within an allelic series)"
7,GGCAGTCA,"10.1 upbm affinity estimate (log intensity, higher = more binding, comparable within an allelic series)"
8,GCTGTGCA,"9.6 upbm affinity estimate (log intensity, higher = more binding, comparable within an allelic series)"
9,GTCAAGGA,"11.6 upbm affinity estimate (log intensity, higher = more binding, comparable within an allelic series)"
10,CAAACCCG,"9.6 upbm affinity estimate (log intensity, higher = more binding, comparable within an allelic series)"
11,CAGTGACC,"9.7 upbm affinity estimate (log intensity, higher = more binding, comparable within an allelic series)"
12,AGCTGCGG,"9.45 upbm affinity estimate (log intensity, higher = more binding, comparable within an allelic series)"
13,CCCCGCCG,"9.57 upbm affinity estimate (log intensity, higher = more binding, comparable within an allelic series)"
14,AAAGCACT,"11.9 upbm affinity estimate (log intensity, higher = more binding, comparable within an allelic series)"
15,CATCGCGA,"9.58 upbm affinity estimate (log intensity, higher = more binding, comparable within an allelic series)"
16,CCGCCATA,"9.84 upbm affinity estimate (log intensity, higher = more binding, comparable within an allelic series)"
17,CCGCTACC,"9.79 upbm affinity estimate (log intensity, higher = more binding, comparable within an allelic series)"
18,ATCCCTCC,"9.77 upbm affinity estimate (log intensity, higher = more binding, comparable within an allelic series)"
19,AAAGTACT,"12.8 upbm affinity estimate (log intensity, higher = more binding, comparable within an allelic series)"
20,AACGCTGG,"9.82 upbm affinity estimate (log intensity, higher = more binding, comparable within an allelic series)"

row,Sequence,binding signal
1,CAACCGTC,"9.85 upbm affinity estimate (log intensity, higher = more binding, comparable within an allelic series)"
2,GACACCGC,"9.52 upbm affinity estimate (log intensity, higher = more binding, comparable within an allelic series)"
3,GAGTGCCA,"12.4 upbm affinity estimate (log intensity, higher = more binding, comparable within an allelic series)"
4,CCAGAGAC,"9.63 upbm affinity estimate (log intensity, higher = more binding, comparable within an allelic series)"
5,CGCCCTGA,"9.87 upbm affinity estimate (log intensity, higher = more binding, comparable within an allelic series)"
6,GCACGGGC,"9.56 upbm affinity estimate (log intensity, higher = more binding, comparable within an allelic series)"
7,AGCTCGCG,"9.63 upbm affinity estimate (log intensity, higher = more binding, comparable within an allelic series)"
8,CTCAAGAG,"13 upbm affinity estimate (log intensity, higher = more binding, comparable within an allelic series)"
9,CCGCGGTA,"9.9 upbm affinity estimate (log intensity, higher = more binding, comparable within an allelic series)"
10,ACATGCAG,"9.48 upbm affinity estimate (log intensity, higher = more binding, comparable within an allelic series)"
11,GCGGCGAC,"9.79 upbm affinity estimate (log intensity, higher = more binding, comparable within an allelic series)"
12,GCTATAGC,"9.91 upbm affinity estimate (log intensity, higher = more binding, comparable within an allelic series)"
13,CACGCACG,"9.75 upbm affinity estimate (log intensity, higher = more binding, comparable within an allelic series)"
14,GCACTCAA,"13 upbm affinity estimate (log intensity, higher = more binding, comparable within an allelic series)"
15,CTCTTGAA,"13 upbm affinity estimate (log intensity, higher = more binding, comparable within an allelic series)"
16,AAAGTAGC,"11.7 upbm affinity estimate (log intensity, higher = more binding, comparable within an allelic series)"
17,GCAAGTGC,"12.2 upbm affinity estimate (log intensity, higher = more binding, comparable within an allelic series)"
18,ATCACACC,"9.96 upbm affinity estimate (log intensity, higher = more binding, comparable within an allelic series)"
19,ACTCATAG,"11.9 upbm affinity estimate (log intensity, higher = more binding, comparable within an allelic series)"
20,CGGTCGTA,"9.81 upbm affinity estimate (log intensity, higher = more binding, comparable within an allelic series)"
